According to PubChem BioAssay (NCATS):
Results filed as inconclusive are left out. Calls of active or inactive are those of the source. Calls follow the shape of the dose curve; as a rule, active = well fitted cell-killing curve with a large enough effect; inconclusive = small, poorly fitted or top-dose-only effect, or effect the other way; inactive = flat fitted curve, though single readings scatter.

Tests used:
Experiment in all cases: Primary qHTS to identify gynecologic anti-cancer compounds using libraries of approved drugs and bioactive compounds (AID 1345084); also: nearly all actives have a fitted effect of over 55% in size
Conditions in all cases: Gynecologic cancer cell panel viability, ATPlite luminescence, 48 h; series mostly up to 57.5 µM
[1] = system: OV90
Procedure, shortened: (§1)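 Luminescence from the ATPlite ATP-monitoring reagent indicates viable cell number; lower signal means cytotoxicity. Cells received compound 16 h after seeding and were exposed for 48 h across five concentrations.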

[2] = system: PA-1
Procedure, shortened: as §1

[3] = system: SKOV3
Procedure, shortened: as §1

[4] = system: Tov-21-G
Procedure, shortened: as §1

[5] = system: Tov112D
Procedure, shortened: as §1
% is scaled to controls: 0 for no effect and ±100 for the full control effect.

CCC/C=C/C=C/C1CC(O)C(O)C(=O)C1CO (stereo not given)
inactive: Potency [1] | Potency [2] | Potency [3] | Potency [4] | Potency [5]

CC(=O)c1[nH]cc(CCC(=O)O)c1CC(=O)O
inactive: Potency [1] | Potency [2] | Potency [3] | Potency [4] | Potency [5]

CC1C2=CC(=O)OC2(O)CC2C1CCC1C(C)(C)CCC(O)C21C (stereo not given)
inactive: Potency [1] | Potency [2] | Potency [3] | Potency [4] | Potency [5]

COC(=O)c1c(CC=C(C)C)c(OC2OC(CO)C(O)C(O)C2O)c2ccccc2c1OC1OC(CO)C(O)C(O)C1O (stereo not given)
inactive: Potency [1] | Potency [2] | Potency [3] | Potency [4] | Potency [5]

CC(=O)/C=C/[C@H]1[C@](C)(O)[C@@H](O)[C@H](O)C2C(C)(C)CCC[C@@]21C (stereo not given in full)
inactive: Potency [1] | Potency [2] | Potency [3] | Potency [4] | Potency [5]

COc1cc([C@@H](O[C@@H]2O[C@H](CO)[C@@H](O)[C@H](O)[C@H]2O)[C@@H]2CO[C@H](c3ccc(O)c(OC)c3)[C@H]2CO)ccc1O
inactive: Potency [1] | Potency [2] | Potency [3] | Potency [4] | Potency [5]

C=C1CCC2C(C)(C(=O)OC)CCCC2(C)C1CCC1=CCOC1=O (stereo not given)
inactive: Potency [1] | Potency [2] | Potency [3] | Potency [4] | Potency [5]

CC(=O)OCC1OC(O[C@H]2CC[C@]34C[C@]35CC(O)[C@]3(C)[C@@H]([C@H](C)CC/C=C(\C)C(=O)O)C(O)C[C@@]3(C)C5CC[C@H]4C2(C)C)C(O)C(O)C1OC1OCC(O)C(O)C1O (stereo not given in full)
inactive: activity change, negative = cytotoxicity [1] -7.9% [at 11.6 µM] | activity change, negative = cytotoxicity [2] -0.531% [at 11.6 µM] | activity change, negative = cytotoxicity [3] -12.1% [at 11.6 µM] | activity change, negative = cytotoxicity [4] 4.53% [at 11.6 µM] | activity change, negative = cytotoxicity [5] 2.89% [at 11.6 µM]
